A short description of experiment [1]: anti-His antibody binders, primary screen, artefact control for SMM control protein annotation, biochemical, small-molecule microarray, 635 nm fluorescence (AID 1128).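 Further: score merges feature fluorescence with signal-to-noise for each printed compound spot.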 The following applies: anti-His Alexa647 antibody binding, higher = more signal.
In experiment [2] the test system is Human papillomavirus type 1a E7 protein (residues 1-88). The experiment in a line: HPV1a E7 small-molecule binders, primary screen, biochemical, small-molecule microarray, residues 1-88, 635 nm (AID 1129). Conditions: small-molecule microarray binding, fluorescence 635 nm; higher = more signal.
Experiment [3] addresses Focal adhesion kinase 1 (Homo sapiens) (UniProt Q05397). The experiment can be described thus: small-molecule microarray binders of FAK, primary screen, biochemical, 635/667 nm fluorescence, BSA, DTT (AID 1130).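 Further: composite of spot emission at 667 nm and signal to noise over triplicate slides.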 Conditions: PTK2 binding, 635 nm fluorescence, higher = more signal.
The subject of experiment [4] is Fibrinogen (Alexa647-labelled). The experiment can be described thus: fibrinogen binders on compound microarrays, profiling panel, artefact control for SMM control-protein annotation, biochemical, small-molecule microarray, 635/667 nm fluorescence (AID 1131).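 Further: z-score merges 667 nm fluorescence with per-spot signal-to-noise over triplicate slides.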 The following applies: fibrinogen-A647 binding fluorescence, higher = more signal.
Experiment [5] has as its target Follistatin (Homo sapiens) (UniProt P19883). The experiment can be described thus: follistatin binders on small-molecule microarrays, primary screen, biochemical, small-molecule microarray, 635/667 nm fluorescence (AID 1132). Conditions: FST binding, 635 nm fluorescence, higher = more signal.
Experiment [6] addresses Fibroblast growth factor 2 (Homo sapiens) (UniProt P09038). The experiment in a line: FGF2 binders on small-molecule microarrays, primary screen, biochemical, small-molecule microarray, 635/667 nm fluorescence (AID 1133). The following applies: small-molecule microarray binding, FGF2, fluorescence 635/667; higher = more signal.
Experiment [7] in a line: mitochondrial membrane potential change in A549 cells, profiling panel, cell-based, JC-1 fluorescence, basal, 24 h, 100 nL (AID 1138).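 Further: A549 lung adenocarcinoma cells under basal conditions with no added stimulus; test concentration not given here.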 Conditions: higher = more signal.
The subject of experiment [8] is Lefty1. The experiment can be described thus: Lefty1 binders on small-molecule microarrays, primary screen, biochemical, small-molecule microarray, 635/667 nm fluorescence (AID 1139). The following applies: small-molecule microarray binding, fluorescence 635/667; higher = more signal.
For experiment [9], the system named is wheat germ agglutinin (Triticum aestivum), Alexa647-labelled. The experiment in a line: wheat germ agglutinin binders on compound microarrays, profiling panel, artefact control for SMM control-protein annotation, biochemical, small-molecule microarray, 635/667 nm fluorescence (AID 1140).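 Further: score merges 667 nm feature emission with signal to noise over triplicate slides.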 The following applies: WGA-A647 binding, 635 nm fluorescence, higher = more signal.

Experiment [10] deals with Luciferin 4-monooxygenase (Photinus pyralis) (UniProt P08659). The experiment in a line: firefly luciferase enzyme inhibitors, primary screen, biochemical, luminescence, purified enzyme, 2006 set (AID 1141).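 Further: cell-free assay with purified firefly luciferase at 100 ng per well in PBS; test concentration not given here.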 The following applies: SteadyGlo luminescence, 30 min, higher = more signal, called active from +8 up or from −8 down.
In experiment [11] the test system is Wnt5a (protein binding on small-molecule microarray). The experiment can be described thus: Wnt5a binders on small-molecule microarray, primary screen, biophysical, 635/667 nm fluorescence (AID 1142).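 Further: fluorescence read at 667 nm with signal to noise per printed feature.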 The following applies: 635 nm fluorescence, higher = more signal.
Experiment [12] can be described thus: cell viability in Huh7 cells, primary screen, cytotoxicity control for HCV replication inhibitor project, CellTiter-Glo luminescence, basal, 48 h (AID 1143).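 Further: Huh7 hepatoma cells carrying a hepatitis C replication reporter with no stimulus; test concentration not given here.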 Conditions: Huh7 HCV replicon, higher = more signal, called active from +8 up or from −8 down.
The nature of experiment [13]: P. aeruginosa biofilm formation inhibitors, primary screen, PAO1 strain, BacTiter-Glo luminescence, LB-PBS (AID 1144). Conditions: 12 h, higher = more signal.
Experiment [14] can be described thus: CREB reporter modulators without forskolin, primary screen, cell-based, PC12, CRE-LacZ reporter, unstimulated (AID 1145). Conditions: no forskolin, luminescence, 4.5 h, higher = more signal, called active from +8 up or from −8 down.
Experiment [15] can be described thus: CREB reporter modulators under forskolin, primary screen, cell-based, PC12, CRE-LacZ reporter, forskolin-stimulated (AID 1146).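 Further: PC12 cells with 6xCRE LacZ reporter stimulated by forskolin 10 µM; beta-galactosidase reporter signal reflecting CREB driven transcription.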 The following applies: luminescence, 4.5 h, higher = more signal, called active from +8 up or from −8 down.
Experiment [16] concerns the target Streptavidin (Streptomyces avidinii) (UniProt P22629). The experiment in a line: streptavidin binders on small-molecule microarray, primary screen, artefact control for SMM compound annotation, biophysical, 635/667 nm fluorescence (AID 1147).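 Further: signal reflects streptavidin binding to arrayed compounds as a control protein.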 Conditions: streptavidin binding, higher = more signal.
The nature of experiment [17]: small-molecule binders of probe aInhba, primary screen, biochemical, small-molecule microarray, 635/667 nm fluorescence (AID 1148).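 Further: score merges 667nm spot fluorescence with signal-to-noise for antibody binding to printed compounds.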 The following applies: higher = more signal.
The target of experiment [18] is Torsin-1A (Homo sapiens) (UniProt O14656). The experiment can be described thus: torsin A binders from cell lysate, primary screen, small-molecule microarray, wild-type, 635/667 nm (AID 1149). Conditions: COS7 hTOR1A-WT lysate, 635 nm fluorescence, higher = more signal.
Experiment [19] has the same target. The experiment can be described thus: small-molecule binders of mutant TOR1A in lysate, primary screen, cell lysate, small-molecule microarray, COS7 lysate, 635/667 nm fluorescence (AID 1150).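 Further: score pools 667 nm emission and signal to noise measuring lysate protein binding.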 The following applies: COS7 hTOR1A mutant lysate, 635 nm fluorescence, higher = more signal.
The test system of experiment [20] is Sonic hedgehog protein (Shh). The experiment can be described thus: small-molecule binders of Shh protein, primary screen, biochemical, small-molecule microarray, 635/667 nm fluorescence (AID 1151).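 Further: Shh protein binding to compounds spotted on small-molecule microarray slides; score combines spot fluorescence intensity with signal-to-noise across triplicate slides.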 The following applies: small-molecule microarray binding, 635 nm fluorescence; higher = more signal.

Calls of active or inactive are those of the source. Unless noted, how the calls were made is not given here.

Chain of Streptavidin (Streptomyces avidinii) (P22629 whole entry, looked up): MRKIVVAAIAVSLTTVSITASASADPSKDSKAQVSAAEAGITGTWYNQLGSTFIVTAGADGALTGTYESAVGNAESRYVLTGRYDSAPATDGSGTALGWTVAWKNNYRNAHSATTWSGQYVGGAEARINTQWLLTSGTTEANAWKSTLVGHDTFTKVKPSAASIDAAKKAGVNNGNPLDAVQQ
Chain of Fibroblast growth factor 2 (Homo sapiens) (P09038 whole entry, looked up): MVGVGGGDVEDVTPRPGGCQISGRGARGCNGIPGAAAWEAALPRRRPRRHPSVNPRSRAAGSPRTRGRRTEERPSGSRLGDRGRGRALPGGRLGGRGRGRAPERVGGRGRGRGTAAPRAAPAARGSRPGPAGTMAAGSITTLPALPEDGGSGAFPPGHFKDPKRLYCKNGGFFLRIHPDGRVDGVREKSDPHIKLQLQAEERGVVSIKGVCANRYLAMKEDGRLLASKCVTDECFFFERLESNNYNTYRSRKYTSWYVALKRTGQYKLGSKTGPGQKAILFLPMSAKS
Chain of Luciferin 4-monooxygenase (Photinus pyralis) (P08659 whole entry, looked up): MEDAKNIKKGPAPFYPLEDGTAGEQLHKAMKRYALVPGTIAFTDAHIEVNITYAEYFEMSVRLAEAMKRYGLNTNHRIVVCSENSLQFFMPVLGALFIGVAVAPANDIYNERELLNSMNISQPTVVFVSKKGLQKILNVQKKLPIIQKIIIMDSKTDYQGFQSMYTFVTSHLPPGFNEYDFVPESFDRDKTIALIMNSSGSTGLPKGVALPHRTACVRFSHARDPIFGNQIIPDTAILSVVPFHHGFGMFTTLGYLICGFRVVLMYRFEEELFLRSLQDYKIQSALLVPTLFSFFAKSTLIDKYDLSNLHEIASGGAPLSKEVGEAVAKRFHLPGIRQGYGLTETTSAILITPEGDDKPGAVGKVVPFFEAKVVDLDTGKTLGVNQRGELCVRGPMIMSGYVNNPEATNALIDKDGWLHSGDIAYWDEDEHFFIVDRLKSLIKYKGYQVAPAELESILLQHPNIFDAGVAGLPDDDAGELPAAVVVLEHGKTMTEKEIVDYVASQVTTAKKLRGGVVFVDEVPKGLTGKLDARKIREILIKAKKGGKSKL
Chain of Torsin-1A (Homo sapiens) (O14656 whole entry, looked up): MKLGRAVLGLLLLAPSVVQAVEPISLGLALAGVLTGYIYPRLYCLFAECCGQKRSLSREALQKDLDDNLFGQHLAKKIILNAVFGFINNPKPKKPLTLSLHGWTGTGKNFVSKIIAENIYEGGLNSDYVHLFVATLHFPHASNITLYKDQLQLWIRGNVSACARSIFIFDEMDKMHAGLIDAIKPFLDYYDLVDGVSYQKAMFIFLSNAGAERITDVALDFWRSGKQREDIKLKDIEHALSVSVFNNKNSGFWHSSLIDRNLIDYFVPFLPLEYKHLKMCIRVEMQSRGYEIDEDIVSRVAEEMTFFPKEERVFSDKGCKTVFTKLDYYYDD
Chain of Focal adhesion kinase 1 (Homo sapiens) (Q05397 whole entry, looked up): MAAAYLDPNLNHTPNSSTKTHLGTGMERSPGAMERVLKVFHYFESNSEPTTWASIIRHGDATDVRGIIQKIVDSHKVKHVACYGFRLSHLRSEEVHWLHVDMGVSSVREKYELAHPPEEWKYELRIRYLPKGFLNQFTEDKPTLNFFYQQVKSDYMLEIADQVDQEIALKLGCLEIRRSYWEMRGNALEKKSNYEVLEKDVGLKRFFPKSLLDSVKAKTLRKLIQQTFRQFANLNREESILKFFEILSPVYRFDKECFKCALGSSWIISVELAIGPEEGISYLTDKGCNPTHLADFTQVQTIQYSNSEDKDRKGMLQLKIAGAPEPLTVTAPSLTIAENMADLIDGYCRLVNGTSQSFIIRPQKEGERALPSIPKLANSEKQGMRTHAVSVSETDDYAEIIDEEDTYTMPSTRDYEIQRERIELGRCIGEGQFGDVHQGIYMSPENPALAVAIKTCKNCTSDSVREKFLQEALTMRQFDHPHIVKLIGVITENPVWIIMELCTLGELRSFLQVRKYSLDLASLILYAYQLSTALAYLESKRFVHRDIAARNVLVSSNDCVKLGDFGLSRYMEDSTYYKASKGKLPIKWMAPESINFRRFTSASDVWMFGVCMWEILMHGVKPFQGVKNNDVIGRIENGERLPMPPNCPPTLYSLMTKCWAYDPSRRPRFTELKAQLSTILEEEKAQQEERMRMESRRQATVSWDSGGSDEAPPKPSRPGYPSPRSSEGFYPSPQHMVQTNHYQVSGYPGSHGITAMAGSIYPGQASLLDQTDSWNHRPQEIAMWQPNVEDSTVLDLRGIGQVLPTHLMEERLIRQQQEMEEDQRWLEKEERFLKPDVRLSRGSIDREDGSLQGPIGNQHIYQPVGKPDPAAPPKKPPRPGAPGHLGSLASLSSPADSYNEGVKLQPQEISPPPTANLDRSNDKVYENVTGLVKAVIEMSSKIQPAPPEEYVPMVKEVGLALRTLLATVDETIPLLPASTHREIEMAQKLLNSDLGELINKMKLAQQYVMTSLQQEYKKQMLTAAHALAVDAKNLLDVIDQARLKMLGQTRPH
Chain of Follistatin (Homo sapiens) (P19883 whole entry, looked up): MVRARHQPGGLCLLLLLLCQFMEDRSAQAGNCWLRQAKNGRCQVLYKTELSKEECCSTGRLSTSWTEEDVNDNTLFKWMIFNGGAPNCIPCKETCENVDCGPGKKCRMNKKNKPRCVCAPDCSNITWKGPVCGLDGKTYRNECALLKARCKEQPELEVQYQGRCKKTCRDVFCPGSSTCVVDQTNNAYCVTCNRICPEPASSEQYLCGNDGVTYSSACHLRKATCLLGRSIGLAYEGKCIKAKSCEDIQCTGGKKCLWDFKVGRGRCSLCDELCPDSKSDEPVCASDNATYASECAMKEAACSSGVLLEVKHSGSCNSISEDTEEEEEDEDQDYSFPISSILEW

For the compound `CCN(CC)c1ccc(N2CC=CC34O[C@@H]5C=CCOC(=O)[C@@H]5[C@H]3C(=O)N(CCCO)[C@@H]4C2=O)cc1` (stereo not given in full), the composite z-score in [1] was 1.53; in experiment [2], -1.05; in [3] it was -0.0534; in [4], -0.973; in experiment [5], -0.658; in experiment [6], -0.576. In addition, the composite z-score in experiment [8] was -0.923; in experiment [9] it was -0.245; in experiment [11] it was -0.121; in [16], -1.39; in experiment [17], -0.128; in experiment [18], 0.0507. In addition, the composite z-score is 2.46 in experiment [19] and -0.0981 in [20]. In addition, the z-score was -0.125 in [7]; -0.803 (inactive) in experiment [10]; -2.34 (inactive) in [12]; -0.527 (inactive) in experiment [13]; -0.228 (inactive) in [14]; -0.905 (inactive) in experiment [15].

Consider `CCCC[C@@H]1C[C@H]1[C@@H](NC(=O)Cc1ccccc1)c1ccc(Cl)cc1`, for which the composite z-score was 1.84 in experiment [1]; 1.18 in experiment [2]; 1.53 in experiment [3]; 1.02 in experiment [4]; 0.841 in experiment [5]; -0.272 in [6]. The composite z-score in experiment [8] is -0.297; in [9], 1.25; in experiment [11], 0.545; in experiment [16] it was 2.32; in [17], -0.0002; in experiment [18] it was 0.578. Also, the composite z-score was 0.311 in experiment [19] and -0.22 in [20]. The z-score in experiment [7] is -2.79; in experiment [10], 0.957 (inactive); in experiment [12], -3.44 (inactive); in experiment [13], 1.19 (inactive); in experiment [14], 0.962 (inactive); in [15] it was 0.56 (inactive).

Take `CCCCCCc1nc(-c2ccc(OC)nc2)cc2c1[Si](C(C)C)(C(C)C)OC2`: the composite z-score was -0.102 in experiment [1]; -0.493 in experiment [2]; -0.206 in [3]; -0.137 in experiment [4]; -0.0974 in experiment [5]; -0.206 in experiment [6]. In addition, the composite z-score in experiment [8] was -0.0037; in [9] it was -0.218; in [11], -0.446; in [16], 0.151; in [17], -0.0963; in experiment [18] it was -0.734. Moreover, the values for the composite z-score in experiment [19] and in [20] were 0.706 and -0.0247, respectively. Moreover, the z-score is -1.46 in [7]; 0.997 (inactive) in experiment [10]; -3.35 (inactive) in experiment [12]; -0.757 (inactive) in experiment [13]; -0.36 (inactive) in [14]; -0.565 (inactive) in experiment [15].

Regarding `CC(=O)NCCCC[C@@H]1NC(=O)[C@H]2C[C@@H](C(=O)NCCCCCC[N+](C)(C)C)[C@@H](c3ccc(O)cc3)N2C1=O`, the composite z-score was 1.54 in [1]; 1.08 in [2]; 0.26 in experiment [3]; -0.0238 in experiment [4]; 1.26 in [5]; 0.862 in [6]. For the same compound, the composite z-score in experiment [8] was 1.41; in experiment [9], 0.16; in experiment [11], -0.127; in experiment [16], -0.448; in experiment [17], 0.0857; in experiment [18], 1.4. The composite z-score came out at 1.75 in experiment [19] and 2.1 in [20]. Further, the z-score in [7] was -0.431; in [10], 0.512 (inactive); in experiment [12] it was -0.385 (inactive); in [13] it was -1.42 (inactive); in [14], -1.35 (inactive); in [15] it was -0.665 (inactive).

On to `CN(C)CCCC[C@@H]1NC(=O)[C@@H]2C[C@H](C(=O)NCCCCCCNC(=O)CS)[C@H](c3cccc(OCCO)c3)N2C1=O`, for which the composite z-score is 1.5 in experiment [1]; 0.0742 in experiment [2]; 0.819 in experiment [3]; -1.07 in [4]; 0.541 in experiment [5]; 0.541 in experiment [6]. The composite z-score in [8] was 0.273; in experiment [9], 0.235; in [11], 0.152; in [16], -0.149; in experiment [17], -0.0471; in experiment [18] it was 0.77. Besides, the composite z-score in experiment [19] stood at 0.702; in experiment [20], 0.919. Moreover, the z-score is 1.12 in [7]; -0.402 (inactive) in [10]; 0.425 (inactive) in [12]; -0.332 (inactive) in [13]; -0.256 (inactive) in experiment [14]; -0.995 (inactive) in experiment [15].

The record behind these values is PubChem BioAssay.
